# The list is not random: actives were taken first. Their share in the collection is about 1.4%.
# hERG WT inh: blocks the wildtype human KCNH2 potassium channel; Q12809; U2OS, BacMam KCNH2, thallium flux FluxOr; stronger effect = lower value; activity change, % at 1.84 µM; 340,000 compounds, 0.37% hits; AID 720551;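 active means maximum activity change below -70%; inconclusive means maximum activity change between -70% and -50%; inactive means maximum activity change above -50%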
# Target sequence (Q12809 whole entry, looked up): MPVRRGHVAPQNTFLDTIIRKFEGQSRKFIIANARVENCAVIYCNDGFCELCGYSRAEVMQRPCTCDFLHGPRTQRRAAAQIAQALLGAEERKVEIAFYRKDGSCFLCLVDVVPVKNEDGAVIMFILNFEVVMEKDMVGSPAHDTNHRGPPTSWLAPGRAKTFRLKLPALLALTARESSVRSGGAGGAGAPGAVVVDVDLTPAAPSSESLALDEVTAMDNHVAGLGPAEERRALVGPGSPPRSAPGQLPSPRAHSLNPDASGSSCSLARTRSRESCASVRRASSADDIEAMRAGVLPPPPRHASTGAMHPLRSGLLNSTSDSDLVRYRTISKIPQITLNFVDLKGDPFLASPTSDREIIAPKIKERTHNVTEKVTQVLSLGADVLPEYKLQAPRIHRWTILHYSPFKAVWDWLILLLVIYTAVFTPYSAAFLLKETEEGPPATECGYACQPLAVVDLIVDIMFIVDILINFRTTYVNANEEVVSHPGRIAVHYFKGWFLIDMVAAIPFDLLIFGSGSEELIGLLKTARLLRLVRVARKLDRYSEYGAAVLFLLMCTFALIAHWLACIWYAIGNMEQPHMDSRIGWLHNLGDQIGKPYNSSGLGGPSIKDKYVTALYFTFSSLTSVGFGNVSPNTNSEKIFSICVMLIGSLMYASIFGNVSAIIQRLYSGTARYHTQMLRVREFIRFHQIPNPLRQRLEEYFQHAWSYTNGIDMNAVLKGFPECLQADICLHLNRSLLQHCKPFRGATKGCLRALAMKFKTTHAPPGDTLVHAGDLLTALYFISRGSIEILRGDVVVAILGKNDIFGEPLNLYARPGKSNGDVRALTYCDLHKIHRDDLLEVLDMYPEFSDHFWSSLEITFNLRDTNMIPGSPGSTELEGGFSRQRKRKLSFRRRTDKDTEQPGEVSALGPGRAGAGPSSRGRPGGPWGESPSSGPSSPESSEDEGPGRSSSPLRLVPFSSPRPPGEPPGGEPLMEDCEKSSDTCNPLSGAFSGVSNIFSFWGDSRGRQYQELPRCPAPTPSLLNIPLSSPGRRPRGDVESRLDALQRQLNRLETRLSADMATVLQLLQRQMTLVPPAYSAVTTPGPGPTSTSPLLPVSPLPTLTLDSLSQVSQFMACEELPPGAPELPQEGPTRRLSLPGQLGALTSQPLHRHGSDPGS
#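 U2OS cells transduced with wild-type KCNH2 virus are loaded with FluxOr dye for 45 min, and thallium flux is measured in kinetic reads before and after stimulation buffer. Rate constants are normalized to DMSO controls.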
# KCNH2 3.1 block: inhibitors of human KCNH2 3.1 potassium channel isoform; 340,000 compounds, 0.95% hits; U2OS KCNH2 3.1, thallium flux FluxOr; stronger effect = lower value; AID 720553; activity change, % (tested at about 1.8 µM);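 active means maximum activity change below -70%; inconclusive means maximum activity change from -70% to -50%; inactive means maximum activity change above -50%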;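 further: thallium influx rate constant from kinetic fluorescence after stimulation buffer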
#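 We transduce U2OS cells with the mutant 3.1 virus, culture them overnight, load FluxOr with Red40 quencher for 45 min, then add stimulation buffer and read kinetically for 2 min to derive a normalized rate constant.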
# Rango-impB inh: prevents formation of the Rango-importin beta complex; Potency, µM (top dose mostly 92.2 µM); Rango CFP/YFP FRET sensor + importin beta, 45 min; Q14974; AID 540263; 340,000 compounds, 0.031% hits; further: nearly all actives have a fitted effect of over 15% in size
#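 FRET biosensor Rango (snurportin 1 IBB between N-terminal EYFP and C-terminal Cerulean), 50 nM in PBS/1 mM DTT/0.02% Tween-20/0.1% BSA, preincubated 5 min RT with compound; 0.125 microM importin beta added, 45 min RT, CFP/YFP FRET ratio read.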
# CCT chaperon mod: cytosolic chaperonin activity modulation; 360,000 compounds, 0.3% hits; purified chaperonin ATPase assay, HTRF ADP detection, 30 min; activity change, % (test concentration not listed), hits read low; in the data active means activity change below about -30%
#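 First, chaperonin was dispensed at 40 nM or 20 nM final depending on batch activity. Next, compounds were pinned at 76 uM and ATP added at 10 uM. After 30 min at 37 °C, ADP detection reagents ran 30 min at ambient temperature.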
# Rango release inh: prevents RanGTP from dissociating the Rango-importin beta complex | O95149+P62826 | Biochemical FRET Rango-importin beta, RanGTP-induced dissociation | Potency, µM (highest dose often 46.1 µM) | 340,000 compounds, 0.071% hits; further: nearly all actives have a fitted effect of over 45% in size
#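 Compounds preincubate 5 min with complex of recombinant Rango and importin beta in PBS with 1 mM DTT. Ran (0.6 uM) loaded with 2 mM GTP plus 0.2 uM RCC1 starts dissociation; FRET is recorded 45 min later.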
# MmCpn inh: blocks the Methanococcus maripaludis chaperonin Mm-Cpn; Potency, µM (doses to about 76.9 µM), usual class: inhibitors; purified Mm-Cpn ATPase, ADP Transcreener TR-FRET; 330,000 compounds, 0.031% hits; active means well fitted inhibition curve with a large enough effect; inconclusive means small, poorly fitted or top-dose-only effect; further: nearly all actives have a fitted effect of over 80% in size
#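 Inhibition of chaperonin ATP hydrolysis is measured as reduced ADP production, detected by competitive TR-FRET in which signal falls with ADP. Final enzyme 25 nM and ATP 10 uM, reacted 30 min at 37°C.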
# A number is an active result; – = inactive; ? = inconclusive; · = no result shown; [ ] = remark or other dose. Unless noted, the call rests on the fitted dose curve.
SMILES,hERG WT inh,KCNH2 3.1 block,Rango-impB inh,CCT chaperon mod,Rango release inh,MmCpn inh
Cn1nccc1NC(=O)Nc1ccccc1,–,–,–,–,–,–
CCc1ccc2nc(N(CCCN(C)C)C(=O)c3ccc(S(=O)(=O)N(C)C4CCCCC4)cc3)sc2c1,–,-71.9,–,–,–,–
O=C(O)c1ccccc1NN=Cc1ccccc1,–,-77,–,–,–,·
COc1cccc(CC(=O)Nc2nc(-c3ccc(F)c(F)c3)cs2)c1,–,-94,–,–,–,–
COc1ccc(CC(=O)Nc2nc(C(C)(C)C)cs2)cc1,–,–,–,-67,–,–
O=C(NCc1ccc(C(F)(F)F)cc1)C1CC(c2ccccc2C(F)(F)F)=NO1 (centres undefined),–,–,–,–,–,–
O=C(NCCC(=O)N1CCN(c2ccccn2)CC1)c1ccc([N+](=O)[O-])cc1,–,–,–,–,–,–
COc1cc(/C=C(\C#N)C(=O)Nc2cccc(C(=O)O)c2)ccc1OCc1ccc(Cl)cc1,-92,–,–,–,–,–
COc1ccc(-c2csc(NC(=O)c3ccc(S(=O)(=O)N4CCc5ccccc5C4)cc3)n2)c(OC)c1,–,–,?,–,–,50µM
COc1ccccc1/C=C/CN1CCC(n2nccc2NC(=O)C2CC2)CC1,–,–,–,–,–,–
COc1ccc(NC(=O)CN2CCN(CC(=O)Nc3cc(OC)cc(OC)c3)CC2)cc1,–,-81,–,–,–,–
Cc1ccc(NC(=S)Nc2cccc3cnccc23)c(C)c1,–,–,–,–,–,–
COc1cccc(C2C(C#N)=C(N)OC(C(C)(C)C)=C2C#N)c1 (centres undefined),–,-189.2,–,–,–,–
CCCNC(=O)C1(C)CCCN(C(=O)c2ccccc2OC(F)(F)F)C1 (centres undefined),·,·,·,–,·,·
Cc1occc1C(=O)N(Cc1nc(-c2ccccc2)no1)C(C)C,–,–,–,-72,–,–
CCOCCn1c(=NC(=O)CSCC(=O)N2CCOCC2)sc2cc(OC)ccc21,–,–,–,–,–,–
Cc1ccc(S(=O)(=O)N2CCN(c3cc4c(cc3[N+](=O)[O-])n(C)c(=O)n4C)CC2)cc1,–,–,–,-54,–,–
Cc1ccc(Cl)c(NC(=O)COC(=O)c2nn(C)c(=O)c3ccccc23)c1Cl,–,–,–,-42.8,–,–
CCN1C=C(Cc2ccc(F)cc2)C2=C(C1)C(c1ccc(F)cc1)C(C#N)=C(N)O2 (centres undefined),–,–,?,–,?,–
O=C1OC2(CCCCC2)CC2=C1C1O[C@](CCCCN3C(=O)c4ccccc4C3=O)(Cc3ccccc31)O2,·,·,·,·,·,–[15.4 µM]
N#CC1(NC(=O)COC(=O)c2nccnc2N)CCCCC1,-202,–,?,–,–,–
Cc1cccc2cc(C#N)c(SCC(=O)N3CC(=O)Nc4ccccc43)nc12,–,–,?,-45,–,?
NC(=O)c1ccc(-n2nnnc2Oc2ccccc2)cc1,–,–,–,–,–,–
CCC(Sc1nc(-c2ccccc2)c(C#N)c(=O)[nH]1)C(=O)Nc1cc(C)on1 (centres undefined),–,-71,–,–,–,–
NC(=S)NN=C1CSSC1,–,–,·,–,·,·
SMILES,hERG WT inh,KCNH2 3.1 block,Rango-impB inh,CCT chaperon mod,Rango release inh,MmCpn inh
CCCCn1nnnc1C(c1cc2ccccc2o1)N(C)CCc1ccccc1 (centres undefined),·,·,·,–,·,·
Cc1ccc2c(c1)C(=O)N1[C@H]3c4cc(C)ccc4OC[C@@H]3[C@H](c3ccccc3)[C@]1(C)C(=O)N2,–,–,–,–,–,–
CC(=O)Nc1cccc(NC(=O)Cc2nc(-c3ccccc3)sc2-c2ccc(C)cc2)c1,–,–,?,–,–,?
Cn1c(=O)c2cc(NC(=O)NCCc3cccs3)ccc2n1Cc1ccccc1,·,·,·,–,·,·
CN(Cc1ccc(F)cc1)C(=O)c1cccc(S(=O)(=O)N2CCN(Cc3ccccc3)CC2)c1,–,–,–,–,–,–
Cc1cccc(N2CC(C(=O)Nc3nnc(SCc4ccccn4)s3)CC2=O)c1 (centres undefined),–,–,–,–,–,–

# From PubChem
